According to PubChem BioAssay (NCATS):
Inconclusive results are not listed. Where a call stands in place of a potency, no number is given. Calls of active or inactive are those of the source. Calls come from the whole dose curve; as a rule, active = well fitted cell-killing curve with a large enough effect; inconclusive = small, poorly fitted or top-dose-only effect; inactive = flat fitted curve, though single readings scatter.

Test: Cell Viability - LYMP2-019 (AID 973);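 note: cells exposed to compound for 24 h at 37 °C; nearly all actives have a fitted effect of over 55% in size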
Conditions: LYMP2-019 lymphoblastoid cell line viability; series mostly up to 92.2 µM
Text: NIH Chemical Genomics Center [NCGC]
NIH Molecular Libraries Screening Centers Network [MLSCN]
National Institutes of Environmental Health Sciences [NIEHS]
National Toxicology Program [NTP]
We have developed a 1536-well cell-based assay for quantitative high throughput screening (qHTS) against a number of cell lines to determine in vitro cytotoxicity of small molecules. This particular assay uses a human lymphoblastoid cell line (LYMP2-019) purchased from Coriell Institute for Medical Research.
NCGC Assay Protocol Summary:
The CellTiter-Glo luminescent cell viability assay (Promega) is a homogeneous method to measure the number of viable cells in culture. The end point readout of this assay is based on quantitation of intracellular ATP, an indicator of metabolic activity, using the luciferase reaction. Luciferase catalyzes the oxidation of beetle Luciferin to oxyluciferin and light in the presence of ATP. The luminescent signal is proportional to amount of ATP present.
Using the CellTiter-Glo luminescent cell viability assay, the amount of cellular ATP was measured in the lymphoblastoid cell line with complete culture medium following compound treatment for 24 hours. The assay was performed in opaque white Kalypsys 1536-well plates. In the screen, tetraoctylammonium bromide was used as positive control. Library compounds were measured for their ability to cause acute toxicity in the cell line, as reflected by a decrease in intracellular ATP levels, in a concentration-dependent manner. […] AC50 values were determined from concentration-response data modeled with the standard Hill equation.
qHTS protocol for CellTiter Glo lymphoblastoid cellular assay
[Step] [Parameter] [Value] [Description]
1. Reagent; 5 uL; 2500 lymphoblastoid cells/well
2. Time; 5 hr; 37 C incubation
4. Controls; 23 nL; Tetraoctylammonium bromide 6.4pM to 92 uM
5. Time; 24 hr; 37 C incubation
6. Reagent; 5 uL; CellTiter Glo reagent
7. Time; 30 min; Room Temperature
8. Detection; Luminescence; Viewlux plate reader
Keywords: cell viability, cytotoxicity, lymphoblastoid cell line, luminescence, NTPHTS, NTPHTS_NCGC, NIEHS, DSSTox, MLSMR, MLSCN, NIH Roadmap, qHTS, NCGC
Potency is the fitted concentration of half-maximal effect.

**Q.** For C=CC=O, which Potency is on record?
**A.** inactive

**Q.** With [N-]=[N+]=[N-] as the compound, how does the Potency read?
**A.** inactive

**Q.** For ClCCBr, which Potency is on record?
**A.** inactive

**Q.** For Nc1c(Cl)cc([N+](=O)[O-])cc1Cl, which Potency is on record?
**A.** inactive

**Q.** With CCCCCCCCCCCOC(=O)c1ccccc1C(=O)OCCCCCCCCCCC as the compound, how does the Potency read?
**A.** inactive

**Q.** With Nc1ccc([N+](=O)[O-])cc1N as the compound, how does the Potency read?
**A.** inactive

**Q.** Which Potency does the source give for O=[N+]([O-])c1cccc2c([N+](=O)[O-])cccc12 here?
**A.** inactive

**Q.** With CCOP(=S)(OCC)SCCSCC as the compound, how does the Potency read?
**A.** inactive

**Q.** For CCC/C=N/O, which Potency is on record?
**A.** inactive

**Q.** With Cc1cccc(N)c1C as the compound, how does the Potency read?
**A.** inactive

**Q.** For Nc1cccc(Cl)c1, which Potency is on record?
**A.** inactive

**Q.** With O=[N+]([O-])c1ccccc1CCl as the compound, how does the Potency read?
**A.** 63.1 µM (active)

**Q.** For CCOC(=O)C1OC1(C)c1ccccc1 (stereo not given), which Potency is on record?
**A.** inactive

**Q.** For c1ccc(N=NNc2ccccc2)cc1, which Potency is on record?
**A.** inactive

**Q.** With O=C(O)C(Br)Br as the compound, how does the Potency read?
**A.** inactive

**Q.** Which Potency does the source give for O=C(O)c1cccc(Cl)c1 here?
**A.** inactive

**Q.** With CC(C)OS(C)(=O)=O as the compound, how does the Potency read?
**A.** inactive

**Q.** Which Potency does the source give for CN(C)c1ccccc1 here?
**A.** inactive

**Q.** For Clc1cccc(Cl)c1Cl, which Potency is on record?
**A.** inactive

**Q.** For Cc1cccc(C)c1N, which Potency is on record?
**A.** inactive

**Q.** With CCCCCOC(=O)c1ccccc1C(=O)OCCCCC as the compound, how does the Potency read?
**A.** inactive

**Q.** Which Potency does the source give for CC(C)OC(=O)Cc1ccccc1 here?
**A.** inactive

**Q.** With Clc1ccc(Cl)c(Cl)c1 as the compound, how does the Potency read?
**A.** inactive

**Q.** With C=CCc1cc(OC)c2c(c1)OCO2 as the compound, how does the Potency read?
**A.** inactive

**Q.** With CC(C)(C)C(O)(CCc1ccc(Cl)cc1)Cn1cncn1 (stereo not given) as the compound, how does the Potency read?
**A.** inactive

**Q.** Which Potency does the source give for Brc1ccc(Oc2ccc(Br)cc2Br)c(Br)c1 here?
**A.** inactive

**Q.** For CC(C)(OOC(C)(C)c1ccccc1)c1ccccc1, which Potency is on record?
**A.** inactive

**Q.** For ClC(Cl)C(Cl)Cl, which Potency is on record?
**A.** inactive

**Q.** With Nc1ccc(Cc2ccc(N)c(Cl)c2)cc1Cl as the compound, how does the Potency read?
**A.** inactive

**Q.** With Oc1cccc(Cl)c1Cl as the compound, how does the Potency read?
**A.** inactive

**Q.** Which Potency does the source give for ClC(Cl)(Cl)C(Cl)(Cl)Cl here?
**A.** inactive

**Q.** For CCBr, which Potency is on record?
**A.** inactive

**Q.** Which Potency does the source give for Nc1ccc(Cl)c(Cl)c1 here?
**A.** inactive

**Q.** Which Potency does the source give for CCCCC(CC)COC(=O)c1ccc(C(=O)OCC(CC)CCCC)c(C(=O)OCC(CC)CCCC)c1 (stereo not given) here?
**A.** inactive

**Q.** For CN1CSC(=S)N(C)C1, which Potency is on record?
**A.** 31.6 µM (active)

**Q.** Which Potency does the source give for ClCCOCCCl here?
**A.** inactive

**Q.** Which Potency does the source give for Clc1cc(Cl)c(Cl)c(Cl)c1 here?
**A.** inactive

**Q.** With S=c1[nH]c2ccccc2[nH]1 as the compound, how does the Potency read?
**A.** inactive

**Q.** For Nc1ccc(Oc2ccc(N)cc2)cc1, which Potency is on record?
**A.** inactive

**Q.** For N#CCCCCC#N, which Potency is on record?
**A.** inactive
